Laboratory results: PubChem BioAssay AID1159580 (chemical genetic matrix, 2015)
Among all 5,500 compounds or so, about 2,000 (36%) were called active. Roughly 18% stayed inconclusive and do not appear here. Cut-off read from the data, not from the text of the source: active = normalized growth mostly below about 0.91 (no sharp cut-off); inconclusive = no clear call, values can overlap the other calls; inactive = mostly above about 0.92. Some of the results follow.

Assay: chemical genetic growth profiling, strain panel (AID 1159580);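 note: tested at 20 µM; growth read once vehicle control cultures reached saturation at 30 °C; 1 = growth at the plate median or of vehicle wells; lower values mean less growth of the strain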
Details: growth OD

Measured: normalized growth

CCC(=O)O[C@]1(C(=O)CCl)[C@@H](C)CC2C3CCC4=CC(=O)C=C[C@]4(C)[C@@]3(F)[C@@H](O)C[C@@]21C (stereo partly specified)
inactive: S. cerevisiae deletion strains, locus YJR043C, strain POL32, hits give low values 0.982 | S. cerevisiae deletion strains, locus YJR066W, strain TOR1, hits give low values 0.952 | S. cerevisiae deletion strains, locus YKL009W, strain mrt4, hits give low values 1.01 | S. cerevisiae deletion strains, locus YKL068W, hits give low values 0.972 | S. cerevisiae deletion strains, locus YKL085W, strain MDH1 (second series), hits give low values 0.985 | S. cerevisiae deletion strains, locus YKL085W, strain MDH1, hits give low values 0.985 | S. cerevisiae deletion strains, locus YKL160W, strain elf1, hits give low values 1.02 | S. cerevisiae deletion strains, locus YKL190W, strain CNB1, hits give low values 0.981 | S. cerevisiae deletion strains, locus YKR001C, strain vps1, hits give low values 0.988 | S. cerevisiae deletion strains, locus YKR026C, strain gcn3, hits give low values 1.03 | S. cerevisiae deletion strains, locus YKR091W, strain srl3, hits give low values 1.02 | S. cerevisiae deletion strains, locus YLL001W, strain dnm1, hits give low values 1.02 | S. cerevisiae deletion strains, locus YLL026W, hits give low values 1.01 | S. cerevisiae deletion strains, locus YLL041C, strain sdh2, hits give low values 1.01 | S. cerevisiae deletion strains, locus YLR027C, strain aat2, hits give low values 1.02 | S. cerevisiae deletion strains, locus YLR039C, strain RIC1, hits give low values 0.959 | S. cerevisiae deletion strains, locus YLR058C, strain SHM2, hits give low values 0.983 | S. cerevisiae deletion strains, locus YLR102C, strain apc9, hits give low values 0.985 | S. cerevisiae deletion strains, locus YLR113W, strain HOG1, hits give low values 0.982 | S. cerevisiae deletion strains, locus YLR221C, strain rsa3, hits give low values 1.03 | S. cerevisiae deletion strains, locus YLR258W, strain gsy2, hits give low values 1.02 | S. cerevisiae deletion strains, locus YLR262C, strain YPT6 (second series), hits give low values 1.02 | S. cerevisiae deletion strains, locus YLR262C, strain YPT6, hits give low values 0.941 | S. cerevisiae deletion strains, locus YLR268W, strain sec22, hits give low values 0.961 | S. cerevisiae deletion strains, locus YLR320W, strain mms22, hits give low values 1.04 | S. cerevisiae deletion strains, locus YLR330W, strain CHS5, hits give low values 0.971 | S. cerevisiae deletion strains, locus YLR342W, strain FKS1 (second series), hits give low values 0.999 | S. cerevisiae deletion strains, locus YLR342W, strain FKS1, hits give low values 1.02 | S. cerevisiae deletion strains, locus YLR357W, strain rsc2, hits give low values 1.05 | S. cerevisiae deletion strains, locus YLR370C, strain arc18, hits give low values 1.02 | S. cerevisiae deletion strains, locus YLR371W, strain rom2, hits give low values 0.976 | S. cerevisiae deletion strains, locus YLR384C, strain iki3, hits give low values 1.04 | S. cerevisiae deletion strains, locus YLR418C, strain cdc73, hits give low values 0.969 | S. cerevisiae deletion strains, locus YML016C, strain PPZ1, hits give low values 0.988 | S. cerevisiae deletion strains, locus YML032C, strain rad52, hits give low values 0.985 | S. cerevisiae deletion strains, locus YML120C, strain ndi1, hits give low values 1 | S. cerevisiae deletion strains, locus YML124C, strain tub3, hits give low values 0.993 | S. cerevisiae deletion strains, locus YMR058W, strain fet3, hits give low values 1.02 | S. cerevisiae deletion strains, locus YMR078C, strain ctf18, hits give low values 0.983 | S. cerevisiae deletion strains, locus YMR125W, strain sto1, hits give low values 1.02 | S. cerevisiae deletion strains, locus YMR129W, hits give low values 1.02 | S. cerevisiae deletion strains, locus YMR205C, strain PFK2, hits give low values 1.04 | S. cerevisiae deletion strains, locus YMR223W, strain ubp8, hits give low values 0.982 | S. cerevisiae deletion strains, locus YMR231W, strain pep5, hits give low values 1.02 | S. cerevisiae deletion strains, locus YMR263W, strain SAP30, hits give low values 0.987 | S. cerevisiae deletion strains, locus YMR307W, strain GAS1, hits give low values 0.87 | S. cerevisiae deletion strains, locus YNL067W, strain RPL9B, hits give low values 0.992 | S. cerevisiae deletion strains, locus YNL071W, strain lat1, hits give low values 1.02 | S. cerevisiae deletion strains, locus YNL183C, strain NPR1, hits give low values 0.935 | S. cerevisiae deletion strains, locus YNL209W, strain ssb2, hits give low values 1.01 | S. cerevisiae deletion strains, locus YNL233W, strain BNI4, hits give low values 1.01 | S. cerevisiae deletion strains, locus YNL248C, strain rpa49, hits give low values 1.02 | S. cerevisiae deletion strains, locus YNL250W, strain rad50, hits give low values 0.988 | S. cerevisiae deletion strains, locus YNL271C, strain bni1, hits give low values 0.963 | S. cerevisiae deletion strains, locus YNL298W, strain CLA4, hits give low values 0.964 | S. cerevisiae deletion strains, locus YNL307C, strain MCK1, hits give low values 0.987 | S. cerevisiae deletion strains, locus YNL322C, strain KRE1 (second series), hits give low values 1.03 | S. cerevisiae deletion strains, locus YNL322C, strain KRE1, hits give low values 0.988 | S. cerevisiae deletion strains, locus YNR049C, strain mso1, hits give low values 1.01 | S. cerevisiae deletion strains, locus YNR052C, strain pop2, hits give low values 0.988 | S. cerevisiae deletion strains, locus YOL006C, strain TOP1, hits give low values 0.958 | S. cerevisiae deletion strains, locus YOL012C, strain htz1 0.831 | S. cerevisiae deletion strains, locus YOL147C, strain pex11, hits give low values 0.986 | S. cerevisiae deletion strains, locus YOR001W, strain rrp6, hits give low values 1.03 | S. cerevisiae deletion strains, locus YOR061W, strain CKA2, hits give low values 0.978 | S. cerevisiae deletion strains, locus YOR069W, strain VPS5, hits give low values 0.978 | S. cerevisiae deletion strains, locus YOR070C, strain gyp1, hits give low values 1.02 | S. cerevisiae deletion strains, locus YOR080W, strain dia2, hits give low values 1.03 | S. cerevisiae deletion strains, locus YOR083W, strain WHI5, hits give low values 1.02 | S. cerevisiae deletion strains, locus YOR106W, strain vam3, hits give low values 1.02 | S. cerevisiae deletion strains, locus YOR136W, strain idh2, hits give low values 0.995 | S. cerevisiae deletion strains, locus YOR144C, strain elg1, hits give low values 0.997 | S. cerevisiae deletion strains, locus YOR184W, strain ser1, hits give low values 0.986 | S. cerevisiae deletion strains, locus YOR231W, strain MKK1, hits give low values 0.959 | S. cerevisiae deletion strains, locus YOR265W, strain rbl2, hits give low values 1.02 | S. cerevisiae deletion strains, locus YOR270C, strain vph1, hits give low values 0.984 | S. cerevisiae deletion strains, locus YOR290C, strain snf2, hits give low values 1.02 | S. cerevisiae deletion strains, locus YOR316C, strain cot1, hits give low values 0.991 | S. cerevisiae deletion strains, locus YPL051W, strain arl3, hits give low values 1.02 | S. cerevisiae deletion strains, locus YPL055C, strain LGE1, hits give low values 1.01 | S. cerevisiae deletion strains, locus YPL078C, strain atp4, hits give low values 1.02 | S. cerevisiae deletion strains, locus YPL106C, strain sse1, hits give low values 1.06 | S. cerevisiae deletion strains, locus YPL240C, strain hsp82, hits give low values 1.01 | S. cerevisiae deletion strains, locus YPL241C, strain CIN2, hits give low values 0.981 | S. cerevisiae deletion strains, locus YPL256C, strain CLN2, hits give low values 0.961 | S. cerevisiae deletion strains, locus YPR119W, strain clb2, hits give low values 0.981 | S. cerevisiae deletion strains, locus YPR141C, strain kar3, hits give low values 0.967 | S. cerevisiae deletion strains, locus YPR163C, strain tif3, hits give low values 0.956 | S. cerevisiae deletion strains, locus YPR167C, strain met16, hits give low values 0.978 | S. cerevisiae deletion strains, strain wtn01, hits give low values 0.998 | S. cerevisiae strains, strain wild type, hits give low values 0.98
